Screens deposited in PubChem BioAssay by National Center for Advancing Translational Sciences (NCATS).
Sampled rows, rich in hits. Any-hit rate of the full collection: about 3.1%.
TRb SRC2 PPI = qHTS for Inhibitors of the Interaction of Thyroid Hormone Receptor and Steroid Receptor Coregulator 2 | Thyroid hormone receptor beta (Homo sapiens), P10828 | TRbeta-SRC2 peptide binding, fluorescence polarization; receptor liganded with 1 µM T3 | Potency, µM (doses to about 106 µM), inactives show top-dose activity change, negative = inhibition, most hits filed as inhibitors | 280,000 tested, 0.065% active | AID 1469, 2008;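 also: plate controls were bound peptide for no effect and peptide without receptor for full effect; nearly all actives have a fitted effect of over 50% in size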
Target sequence (P10828 whole entry, looked up): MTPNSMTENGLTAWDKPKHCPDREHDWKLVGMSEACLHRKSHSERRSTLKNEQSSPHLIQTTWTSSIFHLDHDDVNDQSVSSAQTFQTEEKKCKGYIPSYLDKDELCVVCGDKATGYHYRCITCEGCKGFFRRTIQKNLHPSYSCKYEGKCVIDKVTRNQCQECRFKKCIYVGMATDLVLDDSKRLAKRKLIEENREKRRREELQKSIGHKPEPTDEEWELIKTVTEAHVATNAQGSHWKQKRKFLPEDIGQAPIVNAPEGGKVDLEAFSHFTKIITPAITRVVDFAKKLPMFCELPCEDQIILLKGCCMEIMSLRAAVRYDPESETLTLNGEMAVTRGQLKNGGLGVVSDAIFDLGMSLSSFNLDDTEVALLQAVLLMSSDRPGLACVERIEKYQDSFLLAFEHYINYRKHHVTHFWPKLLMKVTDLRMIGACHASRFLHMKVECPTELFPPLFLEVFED
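Assay buffer: 20 mM Tris-HCl, 100 mM NaCl, 10% glycerol, 1 mM EDTA, 0.01% NP-40, 1 mM DTT, 1 uM T3, 5% DMSO; TRb LBD 0.6 uM, Texas Red SRC2 20 nM; FP after 5 hr.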
Tau fluor counter = Counterscreen qHTS for Inhibitors of Tau Fibril Formation, Fluorescence Polarization; tau K18 P301L Alexa594 fluorescence, heparin fibrillization; Potency, µM (doses to about 57.7 µM), for inactives: top-dose activity change, negative = decrease; 280,000 tested, 0.93% active; AID 1463, 2008; also: nearly all actives have a fitted effect of over 55% in size
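Human K18 P301L tau (15 uM unlabeled plus 0.24 uM Alexa 594-labeled, final) in 100 mM sodium acetate pH 7 was mixed with compound and 20 uM heparin and incubated 6 hr at 37 C.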
Tau FP inhib = qHTS for Inhibitors of Tau Fibril Formation, Fluorescence Polarization; Potency, µM (highest dose often 57.7 µM), inactives show top-dose activity, negative = inhibition, most hits filed as inhibitors; K18 P301L tau heparin fibrillization, Alexa594 FP, 6 h; Microtubule-associated protein tau (Homo sapiens), P10636; 280,000 tested, 0.39% active; also: nearly all actives have a fitted effect of over 55% in size
Target sequence (P10636 561-689 P618L limits assumed): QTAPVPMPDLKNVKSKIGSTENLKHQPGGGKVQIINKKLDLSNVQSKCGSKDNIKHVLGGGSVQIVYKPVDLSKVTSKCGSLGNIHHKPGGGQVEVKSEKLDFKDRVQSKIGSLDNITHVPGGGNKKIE
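Human tau K18 […] P301L fragment, 15 uM unlabeled plus 0.24 uM Alexa 594-labeled tau (final), with compound and 20 uM heparin in 100 mM sodium acetate pH 7; 6 hr at 37 C, then Alexa 594 FP read.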
TexasRed fluor = Total Fluorescence Counterscreen for Inhibitors of the Interaction of Thyroid Hormone Receptor and Steroid Receptor Coregulator 2; TRb/SRC2 Texas Red total fluorescence interference; Potency, µM (top dose mostly 106 µM), without a hit: at the highest dose fluorescence change, negative = quenching; 280,000 tested, 0.29% active; AID 1479, 2009; active = well fitted curve in either direction with a large enough effect; inconclusive = small, poorly fitted or top-dose-only effect
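Flags fluorescent or light-absorbing compounds by total fluorescence, S + 2P, at 555 nm excitation and 632 nm emission. Mixture: 20 nM Texas Red SRC2 peptide, 0.6 uM human TRb LBD, 1 uM T3, 5% DMSO; compound exposure 5 h at ambient temperature.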
Tau ThT inhib = qHTS for Inhibitors of Tau Fibril Formation, Thioflavin T Binding | Microtubule-associated protein tau (Homo sapiens), P10636 | recombinant tau K18 P301L (four-repeat tau fragment), heparin-induced fibrillization, ThT fluorescence | Potency, µM (series often up to 57.4 µM), for the others: at the top dose activity, negative = inhibition, usual class: inhibitors | 270,000 tested, 2.1% active | AID 1460, 2008; also: nearly all actives have a fitted effect of over 55% in size
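Recombinant human tau K18 fragment […] carrying P301L, 15 uM unlabeled plus 0.24 uM Alexa 594-labeled, was fibrillized with 20 uM heparin in 100 mM sodium acetate pH 7 for 6 hr at 37 C; 30 uM ThT fluorescence read after 1 hr.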
* = called active by the depositor; ! = repeats disagree; [ ] = dose if it differs, or a comment. Unless noted, calls follow the shape of the dose curve; as a rule, active = well fitted curve in the direction sought with a large enough effect; inconclusive = small, poorly fitted or top-dose-only effect, or another doubt; inactive = no such curve, though single readings can be large; an effect the other way counts as inactive or inconclusive. Unless noted, % is scaled to controls: 0 for no effect and ±100 for the full control effect; potency is read from the fitted curve at half-maximal effect.

What do the screens show for `Cc1ccc(N=Nc2c(N)nn3c(N)c(C#N)c(C)nc23)cc1`?
TRb SRC2 PPI: 6%; Tau fluor counter: inconclusive; Tau FP inhib: -10%; TexasRed fluor: 3%; Tau ThT inhib: 1.4µM*

How did O=C(NC1CCCC1)c1c[nH]c2ccc(S(=O)(=O)Nc3cccc(C(F)(F)F)c3)cc2c1=O do in these assays?
TRb SRC2 PPI: -7%; Tau fluor counter: inconclusive; Tau FP inhib: 10µM*; TexasRed fluor: -1%; Tau ThT inhib: 11%

How did Cc1cccc2cc3c(N)c(C(=O)Nc4ccc(N5CCOCC5)cc4)sc3nc12 do in these assays?
TRb SRC2 PPI: -2%; Tau fluor counter: 11µM*[quencher]; Tau FP inhib: 8%; TexasRed fluor: -3%; Tau ThT inhib: 2.8µM*

How did CCOCCCn1c(=N)c(C(=O)NCc2cccnc2)cc2c(=O)n3ccccc3nc21 do in these assays?
TRb SRC2 PPI: 13%; Tau fluor counter: -21%; Tau FP inhib: 1%; TexasRed fluor: -4%; Tau ThT inhib: -17%

Results for O=C(Nc1sc(-c2ccccc2)cc1C(=O)O)c1ccccc1 ?
TRb SRC2 PPI: 5%; Tau fluor counter: inconclusive; Tau FP inhib: -8%; TexasRed fluor: -12%; Tau ThT inhib: 13µM*

What do the screens show for `CCN1/C(=C\c2ccc3cc(C)ccc3[n+]2CC)Sc2cc(C)c(C)cc21`?
TRb SRC2 PPI: 9%; Tau fluor counter: inconclusive; Tau FP inhib: inconclusive; TexasRed fluor: -2%; Tau ThT inhib: 7.9µM*

How did Cc1nc2c(C(=O)NCCCN(CC(C)C)CC(C)C)cnn2c(C)c1Cc1c(F)cccc1Cl do in these assays?
TRb SRC2 PPI: 2%; Tau fluor counter: -19%; Tau FP inhib: -9%; TexasRed fluor: -1%; Tau ThT inhib: -15%

What do the screens show for `CCc1cc(SC#N)cc(CC)c1NC(=O)CCl`?
TRb SRC2 PPI: -2%; Tau fluor counter: -27%; Tau FP inhib: 7.1µM*; TexasRed fluor: 0%; Tau ThT inhib: 3.5µM*

How did Cc1cc(C)c(NC(=O)Cn2c(=O)c3cccn3c3ccccc32)c(C)c1 do in these assays?
TRb SRC2 PPI: 4%; Tau fluor counter: inconclusive; Tau FP inhib: 7.9µM*; TexasRed fluor: 1%; Tau ThT inhib: inconclusive

Results for Fc1ccc(Nc2cccc3nccnc23)cc1 ?
TRb SRC2 PPI: -3%; Tau fluor counter: -16%; Tau FP inhib: 8%; TexasRed fluor: 0%; Tau ThT inhib: inconclusive

How did COc1ccc(-c2ccccc2C2NC(C(=O)O)CCC2C)cc1 (stereo not given) do in these assays?
TRb SRC2 PPI: -5%[11.2 µM]; Tau fluor counter: -8%[11.6 µM]; Tau FP inhib: 6%[11.6 µM]; TexasRed fluor: -4%[11.2 µM]; Tau ThT inhib: -4%[11.5 µM]

How did COc1cc(/C=N/NC(=O)c2cc(-c3cccs3)nc3ccccc23)ccc1O do in these assays?
TRb SRC2 PPI: -3%; Tau fluor counter: 18µM*[quencher]; Tau FP inhib: 3%; TexasRed fluor: 0%; Tau ThT inhib: inconclusive

What do the screens show for `CCCCCC1CCC(=O)O1` (stereo not given)?
TRb SRC2 PPI: 7%[201 µM]; TexasRed fluor: -4%[201 µM]

Results for COc1ccc(NC(=O)c2ccc3c(c2)N(Cc2cccc(Cl)c2)C(=O)c2ccccc2S3(=O)=O)cc1Cl ?
TRb SRC2 PPI: 0%; Tau fluor counter: -17%; Tau FP inhib: 16µM*; TexasRed fluor: -1%; Tau ThT inhib: 12%

What do the screens show for `O=C(/C=C\c1ccco1)NC(=S)Nc1ccccc1O`?
TRb SRC2 PPI: -12%; Tau fluor counter: inconclusive; Tau FP inhib: -16%; TexasRed fluor: -4%; Tau ThT inhib: 20µM*

Results for COc1ccc(Nc2nc(-c3ccc(OC)cc3)cs2)cc1 ?
TRb SRC2 PPI: -2%; Tau fluor counter: inconclusive; Tau FP inhib: 6%; TexasRed fluor: -3%; Tau ThT inhib: inconclusive

Results for COc1cc(/C=C/C(=O)c2ccc(O)cc2O)ccc1O ?
TRb SRC2 PPI: 12%; TexasRed fluor: -12%

What do the screens show for `O=C(Nc1nnc(S(=O)(=O)N2CCCC2)s1)c1ccccc1Cl`?
TRb SRC2 PPI: -5%; Tau fluor counter: inconclusive; Tau FP inhib: 10%; TexasRed fluor: 2%; Tau ThT inhib: 3.5µM*

How did CCCCCOc1c(Cl)cc(C(=O)N(Cc2ccc(C)o2)C2CCS(=O)(=O)C2)cc1Cl (stereo not given) do in these assays?
TRb SRC2 PPI: -5%; Tau fluor counter: -14%; Tau FP inhib: -7%; TexasRed fluor: 4%; Tau ThT inhib: inconclusive

How did Cc1ccc(-n2ncc(C(=O)NCc3ccccc3C)c2-n2cccc2)cc1 do in these assays?
TRb SRC2 PPI: 1%; Tau fluor counter: -12%; Tau FP inhib: -5%; TexasRed fluor: -2%; Tau ThT inhib: inconclusive

Results for CC(/C=C/c1ccccc1)=N\Nc1nc(-c2ccccc2)cs1 ?
TRb SRC2 PPI: 1%; Tau fluor counter: 11µM*[quencher]; Tau FP inhib: 11%; TexasRed fluor: -3%; Tau ThT inhib: 7.9µM*

How did CCCCc1nc2c(c3c1CC(C)OC3)CN(CCC(C)C)CC2 (stereo not given) do in these assays?
TRb SRC2 PPI: -1%[11.2 µM]; Tau fluor counter: -9%[11.6 µM]; Tau FP inhib: 2%[11.6 µM]; TexasRed fluor: -4%[11.2 µM]; Tau ThT inhib: -12%[11.5 µM]

Results for CN(C)S(=O)(=O)c1cccc(NC(=S)N/N=C/c2ccc(O)c(O)c2O)c1 ?
TRb SRC2 PPI: 3%; Tau fluor counter: 13µM*[quencher]; Tau FP inhib: 7.1µM*; TexasRed fluor: -6%; Tau ThT inhib: 3.2µM*

Results for Cc1ccc(Oc2cc(NC(=O)CCCn3nc([N+](=O)[O-])cc3C)cc([N+](=O)[O-])c2)cc1 ?
TRb SRC2 PPI: -4%; Tau fluor counter: 10µM*[quencher]; Tau FP inhib: 3%; TexasRed fluor: 1%; Tau ThT inhib: -7%

How did COC(=O)C(NS(=O)(=O)c1ccc(C)cc1)c1ccccc1 (stereo not given) do in these assays?
TRb SRC2 PPI: -5%; Tau fluor counter: -4%; Tau FP inhib: -6%; TexasRed fluor: 2%; Tau ThT inhib: -4%

What do the screens show for `COc1ccc(-c2n[nH]c(C)c2-c2cnn(-c3ccccc3)c2)c(O)c1C`?
TRb SRC2 PPI: -13%; Tau fluor counter: 13µM*[quencher]; Tau FP inhib: inconclusive; TexasRed fluor: -1%; Tau ThT inhib: inconclusive
